# According to PubChem BioAssay (NCI):
# About 83,000 compounds went through this panel and 20% of them were active in at least one assay; those are over-represented in the sample as a whole.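 Treatment: one concentration, 48 hours, 96-well format. Scoring: percent growth, with anything below 10 considered active.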 A number with no mark means an inactive call. Activity calls are given as the source filed them.
# What was measured:
# Assay in all cases: NCI-60 one-dose screen, 48 h (100 = growth as untreated, 0 = no growth, -100 = all killed)
# Conditions in all cases: 10 µM unless noted
# NCI-H23 lung = tested on: NCI-H23 lung
# NCI-H226 lung = tested on: NCI-H226 lung
# NCI-H322M lung = tested on: NCI-H322M lung
# HOP-62 NSCLC = tested on: HOP-62 NSCLC
# NCI-H460 lung = tested on: NCI-H460 lung
# HOP-92 NSCLC = tested on: HOP-92 NSCLC
# NCI-H522 lung = tested on: NCI-H522 lung
# A549/ATCC NSCLC = tested on: A549/ATCC NSCLC
# 786-0 renal = tested on: 786-0 renal
# COLO 205 colon = tested on: COLO 205 colon
SMILES,growth (NCI-H23 lung),growth (NCI-H226 lung),growth (NCI-H322M lung),growth (HOP-62 NSCLC),growth (NCI-H460 lung),growth (HOP-92 NSCLC),growth (NCI-H522 lung),growth (A549/ATCC NSCLC),growth (786-0 renal),growth (COLO 205 colon)
COC(=O)[C@@H](Cc1c[nH]c2ccccc12)NC[C@@H](O)CN1C(=O)/C(=C\c2cc(OC)c(OC)c(OC)c2)c2ccccc21,76.6%,58.5%,84.8%,64.8%,68.2%,68%,67.4%,67.2%,77.6%,73.8%
CCN1C(=O)N(CC)C2C1NC(=S)N2/N=C/C=C/c1cccs1 (stereo not given),42.6%,64.5%,50.9%,51.1%,7.03% (active),88.8%,-5.25% (active),24.9%,43.1%,18.3%
COc1ccc(-c2cn(Cc3ccc4c(Br)cc(Br)c(O)c4n3)nn2)cc1,95.5%,101%,100%,98.4%,105%,80.3%,58.5%,98.7%,104%,107%
O=C(Nc1ccccc1)Nc1ccccc1CNc1nc(Nc2ccc(OCCN3CCCC3)cc2)ncc1Cl,68.1%,89.4%,91.1%,79.3%,-37.7% (active),65.1%,58.6%,59.4%,9.35% (active),33%
COc1ccc(C2=NN3C(C2)c2cc(Br)ccc2OC3c2ccncc2)cc1 (stereo not given),81.8%,92.7%,76.4%,79.9%,59.4%,82.7%,60%,71.7%,92.6%,110%
COC(=O)c1cc(-c2cc(OC)c(OC)c(OC)c2)[nH]c1N/N=C/c1c(Cl)cccc1Cl,-15.6% (active),72.5%,45.3%,-43.9% (active),2.31% (active),-34.8% (active),-45.3% (active),28.1%,-44.4% (active),56.1%
O=C1N/C(=N/N=C(c2ccccc2)c2ccccc2)S/C1=C\c1ccc(Br)cc1,94.1%,84.7%,95%,98.1%,98.4%,92.3%,69.6%,74.7%,98%,104%
COc1cc(CNC(=O)CCCC/C=C/C(C)C)ccc1OCc1cn(-c2ccc(C(F)(F)F)cc2)nn1,94.6%,53.6%,96.1%,64.6%,16.7%,13.8%,75.6%,49%,2.94% (active),72.6%
c1ccc(-c2nc(N3CCNCC3)c3oc(-c4ccccc4)nc3n2)cc1,-66.8% (active),-41.6% (active),-95.1% (active),-67.9% (active),-81.1% (active),-53.1% (active),-28.3% (active),-44.8% (active),-74.1% (active),-39.7% (active)
C=C1C(=O)O[C@H]2[C@H]1CC/C(CNC(=O)/C=C/c1cc(OC)c(OC)c(OC)c1)=C\CC[C@@]1(C)O[C@@H]21,-31.3% (active),-61.8% (active),60%,26%,82.3%,-36% (active),-93.5% (active),40%,-68.5% (active),-86.5% (active)
CN(C)C(=O)OCc1ccc2c(Cl)cc(Cl)c(O)c2n1,51.2%,68.3%,53.8%,27.3%,31.3%,58.8%,65.1%,25%,48.7%,104%
CCOC(=O)c1ccc2c(c1)c1c(C)c3cnccc3c(C)c1n2C,-51.2% (active),-33.6% (active),-14.1% (active),-47.3% (active),-17.2% (active),-24.2% (active),-79.1% (active),-11.8% (active),-95.7% (active),-63.9% (active)
NCCCCCNc1noc(Cc2c[nH]c3cc(Br)ccc23)n1,30.9%,61%,33.4%,21.6%,12.8%,19.7%,-38.3% (active),24.6%,43.2%,-0.719% (active)
CCOC(=O)c1c2c(n3ccc(NC(=O)CCN4CCCC4)cc13)C(=O)c1ncccc1C2=O,-72.5% (active),63.6%,-76.7% (active),-68.5% (active),-79.9% (active),56.2%,-37% (active),-66.6% (active),-88.2% (active),15.4%
O=C1C=CC2(O)OC(c3ccccc3)CC(=O)C2=C1O (stereo not given),79.2%,99.7%,90%,86.5%,93.6%,93.8%,-17% (active),85.6%,93.6%,118%
CCOC(=O)c1c(C)c2c(n1Cc1ccccc1)CSc1cc(C#N)c(=O)[nH]c1-2,72.6% [100 µM],89.6% [100 µM],78.6% [100 µM],58.7% [100 µM],67% [100 µM],-18.5% [100 µM] (active),87% [100 µM],75.1% [100 µM],19.8% [100 µM],60.4% [100 µM]
CCOC(=O)CC1C(CNC(=O)NC)OC(n2cnc3c(NC(=O)Nc4ccccc4)ncnc32)C1O[Si](C)(C)C(C)(C)C (stereo not given),91.7%,75.9%,90.5%,78.9%,47.6%,63.1%,80.2%,22.4%,76.1%,43%
O=c1cc(-c2nccc3c2[nH]c2ccccc23)c2cc(Cl)ccc2o1,60.7%,49.5%,81.6%,32.7%,21.5%,26.1%,14.4%,42.3%,27.9%,68.7%
COC1=C(OC)C(=O)C(CCCCCCCCCCO)=C(C)C1=O,35.2%,96.6%,112%,86.4%,98.8%,76.6%,63.7%,96%,83.3%,102%
CC1=C([Se]CC(OC(=O)[C@@H](CO)NC(=O)OC(C)(C)C)C(=O)NCCCCCC(=O)OCc2ccccc2)C(=O)c2ccccc2C1=O (stereo not given in full),-77.8% (active),-85.4% (active),-74% (active),-100% (active),-4.97% (active),-75.3% (active),-94.6% (active),-24% (active),-97.3% (active),10.2%
Cc1c(Cl)cccc1NC(=O)c1sc2nc3c(cc2c1N)CCCC3,58.9%,69.3%,74.2%,25.2%,12.9%,25.6%,4.4% (active),39.1%,29.8%,22.1%
CC(=O)c1ccc(Nc2nccc(-c3ccc(Cl)cc3)n2)cc1,84.2%,54%,100%,108%,85.5%,109%,90.8%,87%,101%,105%
